Calls of active or inactive are those of the source.
Legend:
[1] = compound effects on lung adenocarcinoma cell viability – A549, calcein-AM fluorescence, 48 h, basal, profiling panel (AID 1162); conditions: higher = more signal; also: test concentration not given here
[2] = compound effects on differentiated 3T3-L1 adipocyte viability – cell-based, 3T3-L1 adipocytes, calcein-AM fluorescence, 48 h, basal, profiling panel (AID 1163); conditions: 3T3-L1 adipocytes viability, higher = more signal; also: test concentration not given here
[3] = compound effects on hepatocellular carcinoma cell viability – HepG2, calcein-AM fluorescence, 48 h, basal, profiling panel (AID 1164); conditions: higher = more signal; also: test concentration not given here
[4] = compound effects on multiple myeloma cell viability – MM1S, calcein-AM fluorescence, 48 h, basal, profiling panel (AID 1165); conditions: higher = more signal; also: test concentration not given here
[5] = calcein-AM signal in unstimulated myeloma cells – cell-based, calcein-AM fluorescence, 48 h, PK04 Diversity Set, profiling panel (AID 1166); conditions: RPMI8226 myeloma viability, higher = more signal;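 also: cells grown under basal conditions without added stimulus; test concentration not given here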
[6] = JC-1 mitochondrial signal, unstimulated HepG2 cells – cell-based, JC-1 fluorescence, 24 h, 100 nL compound, profiling panel (AID 1167); conditions: HepG2 mitochondrial potential, higher = more signal; also: test concentration not given here
[7] = JC-1 mitochondrial signal, unstimulated adipocytes – cell-based, JC-1 fluorescence, 3T3-L1 adipocytes, 24 h, 100 nL compound, profiling panel (AID 1168); conditions: JC-1 mitochondrial fluorescence, higher = more signal, called active from +8 up or from −8 down; also: test concentration not given here
[8] = JC-1 mitochondrial signal, unstimulated myeloma cells – cell-based, JC-1 fluorescence, RPMI8226, 24 h, 100 nL compound, profiling panel (AID 1169); conditions: JC-1 mitochondrial potential fluorescence, higher = more signal; also: test concentration not given here
[9] = JC-1 mitochondrial signal, unstimulated MM1S myeloma – cell-based, JC-1 fluorescence, 24 h, 100 nL compound, profiling panel (AID 1170); conditions: MM1S mitochondrial potential, higher = more signal; also: test concentration not given here
[10] = resazurin metabolic signal in A549 cells – cell-based, resazurin fluorescence, 24 h, PK04 Diversity Set, profiling panel (AID 1171); conditions: A549 viability, higher = more signal, called active from +8 up or from −8 down; also: test concentration not given here
[11] = resazurin metabolic signal in HepG2 cells – cell-based, resazurin fluorescence, 24 h, PK04 Diversity Set, profiling panel (AID 1172); conditions: HepG2 viability, higher = more signal; also: test concentration not given here
[12] = budding yeast growth changes without added modifier – OD600, strain BY4716, 24 h, basal condition, primary screen (AID 1173); conditions: S. cerevisiae BY4716 growth, OD600, 24 h; higher = more signal, called active from +8 up or from −8 down
[13] = viability profiling in MM1S myeloma cells – cell-based, resazurin fluorescence, basal, 24 h, PK04 Diversity Set, profiling panel (AID 1174); conditions: higher = more signal, called active from +8 up or from −8 down; also: test concentration not given here
[14] = target: Dihydroorotate dehydrogenase (quinone), mitochondrial (Plasmodium falciparum (isolate 3D7)) (UniProt Q08210); test: inhibition of P. falciparum DHODH – biochemical, C-terminal His tag, absorbance 600 nm, primary screen (AID 1175); conditions: PfDHODH enzyme, DCIP absorbance 600 nm; higher = more signal, called active from +8 up or from −8 down;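 also: recombinant parasite enzyme with a five histidine tag at its C terminus; test concentration not given here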
[15] = growth modulation of vineyard yeast isolate – strain RM11-1a, OD600, basal, 24 h, primary screen (AID 1177);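 also: cultures grown under basal conditions with no added stressor; test concentration not given here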; conditions: S. cerevisiae RM11-1a growth, OD600, 24 h; higher = more signal, called active from +8 up or from −8 down
[16] = growth of efflux-deficient E. coli DRC39 – strain DRC39, OD650, 24 h, E. coli filamentation inducers, primary screen (AID 1178);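 also: growth measured as culture turbidity by optical density at 650 nm; test concentration not given here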; conditions: E. coli DRC39 acrAB, higher = more signal, called active from +8 up or from −8 down
[17] = growth of efflux-deficient E. coli DRC39 – strain DRC39, OD650, 48 h, E. coli filamentation inducers, primary screen (AID 1179);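 also: screen aims at cell division blockers that make cells filament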; conditions: E. coli DRC39 delta-acrAB growth, higher = more signal, called active from +8 up or from −8 down
[18] = viability profiling in RPMI8226 myeloma cells – cell-based, resazurin fluorescence, basal, 24 h, PK04 Diversity Set, profiling panel (AID 1180); conditions: higher = more signal;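 also: RPMI8826 multiple myeloma cell line at 5000 cells per well; test concentration not given here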
[19] = target: E3 ubiquitin-protein ligase XIAP (Homo sapiens) (UniProt P98170); test: small molecules binding XIAP protein – biophysical, small-molecule microarray, fluorescence 635 nm, primary screen (AID 1181); conditions: higher = more signal;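 also: score merges 667 nm emission and signal to noise over triplicate slides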
E3 ubiquitin-protein ligase XIAP (Homo sapiens), sequence (P98170 whole entry, looked up): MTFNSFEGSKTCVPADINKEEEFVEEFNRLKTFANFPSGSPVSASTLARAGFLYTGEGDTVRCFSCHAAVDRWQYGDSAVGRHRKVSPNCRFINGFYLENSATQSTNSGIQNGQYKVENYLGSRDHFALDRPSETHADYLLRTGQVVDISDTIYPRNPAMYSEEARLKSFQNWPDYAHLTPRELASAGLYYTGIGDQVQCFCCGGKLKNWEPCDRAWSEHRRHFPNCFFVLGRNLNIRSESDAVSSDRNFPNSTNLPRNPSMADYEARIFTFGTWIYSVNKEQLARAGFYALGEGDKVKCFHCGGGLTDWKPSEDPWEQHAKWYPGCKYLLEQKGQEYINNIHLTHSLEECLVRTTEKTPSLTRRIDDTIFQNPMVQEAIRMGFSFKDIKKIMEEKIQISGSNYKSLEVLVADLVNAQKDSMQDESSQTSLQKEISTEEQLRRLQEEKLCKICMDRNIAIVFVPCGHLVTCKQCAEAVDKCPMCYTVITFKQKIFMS

Dihydroorotate dehydrogenase (quinone), mitochondrial (Plasmodium falciparum (isolate 3D7)), sequence (Q08210 whole entry, looked up): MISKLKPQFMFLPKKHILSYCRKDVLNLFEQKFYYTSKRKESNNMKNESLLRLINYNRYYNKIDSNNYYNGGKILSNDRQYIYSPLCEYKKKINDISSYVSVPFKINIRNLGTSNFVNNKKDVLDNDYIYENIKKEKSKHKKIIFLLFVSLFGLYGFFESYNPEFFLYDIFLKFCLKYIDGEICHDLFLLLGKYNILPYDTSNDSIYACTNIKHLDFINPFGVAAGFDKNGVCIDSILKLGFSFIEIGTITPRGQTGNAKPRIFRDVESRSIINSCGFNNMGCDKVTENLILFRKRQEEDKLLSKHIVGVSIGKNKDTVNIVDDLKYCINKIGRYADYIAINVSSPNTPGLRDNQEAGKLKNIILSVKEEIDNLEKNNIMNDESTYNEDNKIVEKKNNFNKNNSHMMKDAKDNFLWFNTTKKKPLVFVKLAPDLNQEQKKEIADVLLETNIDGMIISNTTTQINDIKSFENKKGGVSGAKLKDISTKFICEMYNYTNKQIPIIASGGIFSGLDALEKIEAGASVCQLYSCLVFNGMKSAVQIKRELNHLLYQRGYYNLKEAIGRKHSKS

Row | SMILES | z-score [1] | z-score [2] | z-score [3] | z-score [4] | z-score [5] | z-score [6] | z-score [7] | z-score [8] | z-score [9] | z-score [10] | z-score [11] | z-score [12] | z-score [13] | composite z-score [14] | z-score [15] | z-score [16] | z-score [17] | z-score [18] | composite z-score [19]
1 | CO[C@]12C=C(Br)[C@@H](C[C@@H]1c1ccccc1)[C@@]1(CO1)C2=O | -1.08 | 1.18 | -1.08 | -2.34 | -1.62 | -0.143 | 1.12 (inactive) | -0.376 | 0.0484 | -0.446 (inactive) | 0.418 | -5.19 (inactive) | 0.0036 (inactive) | 1.03 (inactive) | -0.123 (inactive) | 2.39 (inactive) | 1.29 (inactive) | 0.63 | -0.142
2 | COc1cc(CO)cc(I)c1O[C@H]1C=C(C(=O)NCCO)C[C@@H](NCCc2c[nH]c3ccccc23)[C@@H]1O | 1.74 | -0.335 | 0.0706 | -0.68 | -0.391 | -1.01 | 1.01 (inactive) | 0.166 | -0.389 | 0.279 (inactive) | 0.507 | -8.04 (active) | 0.221 (inactive) | 1.23 (inactive) | 0.216 (inactive) | 2.21 (inactive) | -0.41 (inactive) | 0.848 | -0.242
3 | O=C(NCC(O)CO)[C@]1(Cc2ccccc2)N=C(c2ccc(OCCCO)cc2)O[C@@H]1c1ccccc1 (stereo partly specified) | -0.798 | 1.91 | -2.22 | -1.26 | -1.08 | -1.81 | 1.03 (inactive) | 0.159 | 0.245 | 0.519 (inactive) | 0.206 | -3.32 (inactive) | 1.71 (inactive) | 0.287 (inactive) | -0.989 (inactive) | 2.22 (inactive) | 0.235 (inactive) | 0.761 | 0.0251
4 | COC(=O)C1=CC(c2ccc(CO)cc2)=CC(C2CC2)N(Cc2sc3ccccc3c2Cl)C=C1C(=O)OC (stereo unspecified) | -0.905 | 1.77 | -0.651 | -2.62 | -4.22 | 1.72 | 0.982 (inactive) | -0.804 | -0.969 | -1.3 (inactive) | 0.0452 | -4.51 (inactive) | -2.01 (inactive) | -0.245 (inactive) | -0.844 (inactive) | -2.1 (inactive) | -1.67 (inactive) | -1.75 | 0.0909

Reference: PubChem BioAssay
